PubChem BioAssay
Active and inactive are the calls of the source.

Legend:
[1] = target: Albumin (Bos taurus) (UniProt P02769); experiment: bovine serum albumin binders on microarray, profiling panel, artefact control for SMM control protein annotation, biochemical, small-molecule microarray, Alexa647 label, 635/667 nm fluorescence (AID 1118); details: BSA-A647 binding, fluorescence 635 nm, higher = more signal;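 also: score merges 667 nm emission intensity and signal-to-noise per printed compound spot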
[2] = small-molecule microarray binders of probe aXIP, primary screen, biochemical, NeuroSMM set, 635/667 nm fluorescence (AID 1119); details: higher = more signal, called active from +8 up or from −8 down;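 also: probe is the protein aXip251-270 applied at 1 µg/mL to compound-printed slides; binding of probe to printed compounds measured as 667 nm fluorescence plus signal to noise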
[3] = small-molecule binders of probe aNOTCH3, primary screen, biochemical, small-molecule microarray, 635/667 nm fluorescence (AID 1120); details: higher = more signal;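 also: probe is a biotin-tagged antibody raised against NOTCH3 rather than NOTCH3 protein; score merges spot fluorescence near 667 nm with spot signal to noise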
[4] = small-molecule binders of probe aNOTCH2, primary screen, biochemical, small-molecule microarray, 635/667 nm fluorescence (AID 1121); details: higher = more signal;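 also: score merges feature fluorescence read at 667 nm with its signal to noise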
[5] = target: Carbonic anhydrase 2 (Homo sapiens) (UniProt P00918); experiment: CAII small-molecule binders, profiling panel, biochemical, small-molecule microarray, Alexa647-labelled CAII (AID 1122); details: CAII-A647 binding fluorescence, higher = more signal
[6] = COS7 lysate on small-molecule microarray, probe aHis, 635 nm (AID 1123); details: COS7 cell lysate, fluorescence, higher = more signal;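 also: z-score combines 667nm fluorescence intensity with signal-to-noise per printed compound spot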
[7] = compound binding in COS7 lysate, probe aLAP1, primary screen, cell lysate, small-molecule microarray (AID 1124); details: probe aLAP1, fluorescence, higher = more signal;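 also: lysate comes from COS7 cells expressing LAP1 and is applied at 0.3 µg/mL; score merges spot fluorescence near 667 nm with signal-to-noise over triplicate slides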
[8] = system: Sam68 (KHDRBS1); experiment: Sam68 small-molecule binders, primary screen, biochemical, small-molecule microarray, 635 nm fluorescence (AID 1125); details: small-molecule microarray binding, higher = more signal;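 also: score merges 667 nm channel intensity with signal to noise over triplicate slides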
[9] = system: Chordin-like protein 2 (CHRDL2); experiment: CHRDL2 small-molecule binders, primary screen, biochemical, small-molecule microarray, 635 nm fluorescence (AID 1126); details: small-molecule microarray binding, fluorescence 635 nm; higher = more signal;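 also: printed compound slides probed with Chrdl2 protein at 4 µg/mL for 1 h at 4 C; score merges 667 nm emission intensity with signal to noise over three replicate slides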
[10] = target: Concanavalin-A (Canavalia ensiformis) (UniProt P02866); experiment: ConA small-molecule binders, primary screen, artefact control for SMM control protein annotation, biochemical, small-molecule microarray, Alexa647 label, 635 nm (AID 1127); details: ConA-A647 binding fluorescence, higher = more signal;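 also: z combines 667 nm emission intensity with signal-to-noise across three replicate slides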
[11] = anti-His antibody binders, primary screen, artefact control for SMM control protein annotation, biochemical, small-molecule microarray, 635 nm fluorescence (AID 1128); details: anti-His Alexa647 antibody binding, higher = more signal;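 also: score merges feature fluorescence with signal-to-noise for each printed compound spot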
[12] = system: Human papillomavirus type 1a E7 protein (residues 1-88); experiment: HPV1a E7 small-molecule binders, primary screen, biochemical, small-molecule microarray, residues 1-88, 635 nm (AID 1129); details: small-molecule microarray binding, fluorescence 635 nm; higher = more signal
[13] = target: Focal adhesion kinase 1 (Homo sapiens) (UniProt Q05397); experiment: small-molecule microarray binders of FAK, primary screen, biochemical, 635/667 nm fluorescence, BSA, DTT (AID 1130); details: PTK2 binding, 635 nm fluorescence, higher = more signal;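 also: composite of spot emission at 667 nm and signal to noise over triplicate slides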
[14] = system: Fibrinogen (Alexa647-labelled); experiment: fibrinogen binders on compound microarrays, profiling panel, artefact control for SMM control-protein annotation, biochemical, small-molecule microarray, 635/667 nm fluorescence (AID 1131); details: fibrinogen-A647 binding fluorescence, higher = more signal;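 also: z-score merges 667 nm fluorescence with per-spot signal-to-noise over triplicate slides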
[15] = target: Follistatin (Homo sapiens) (UniProt P19883); experiment: follistatin binders on small-molecule microarrays, primary screen, biochemical, small-molecule microarray, 635/667 nm fluorescence (AID 1132); details: FST binding, 635 nm fluorescence, higher = more signal
[16] = target: Fibroblast growth factor 2 (Homo sapiens) (UniProt P09038); experiment: FGF2 binders on small-molecule microarrays, primary screen, biochemical, small-molecule microarray, 635/667 nm fluorescence (AID 1133); details: small-molecule microarray binding, FGF2, fluorescence 635/667; higher = more signal
[17] = mitochondrial membrane potential change in A549 cells, profiling panel, cell-based, JC-1 fluorescence, basal, 24 h, 100 nL (AID 1138); details: higher = more signal;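 also: A549 lung adenocarcinoma cells under basal conditions with no added stimulus; test concentration not given here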
[18] = system: Lefty1; experiment: Lefty1 binders on small-molecule microarrays, primary screen, biochemical, small-molecule microarray, 635/667 nm fluorescence (AID 1139); details: small-molecule microarray binding, fluorescence 635/667; higher = more signal
[19] = system: wheat germ agglutinin (Triticum aestivum), Alexa647-labelled; experiment: wheat germ agglutinin binders on compound microarrays, profiling panel, artefact control for SMM control-protein annotation, biochemical, small-molecule microarray, 635/667 nm fluorescence (AID 1140); details: WGA-A647 binding, 635 nm fluorescence, higher = more signal;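 also: score merges 667 nm feature emission with signal to noise over triplicate slides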
[20] = target: Luciferin 4-monooxygenase (Photinus pyralis) (UniProt P08659); experiment: firefly luciferase enzyme inhibitors, primary screen, biochemical, luminescence, purified enzyme, 2006 set (AID 1141); details: SteadyGlo luminescence, 30 min, higher = more signal, called active from +8 up or from −8 down;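 also: cell-free assay with purified firefly luciferase at 100 ng per well in PBS; test concentration not given here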
Chain of Luciferin 4-monooxygenase (Photinus pyralis) (P08659 whole entry, looked up): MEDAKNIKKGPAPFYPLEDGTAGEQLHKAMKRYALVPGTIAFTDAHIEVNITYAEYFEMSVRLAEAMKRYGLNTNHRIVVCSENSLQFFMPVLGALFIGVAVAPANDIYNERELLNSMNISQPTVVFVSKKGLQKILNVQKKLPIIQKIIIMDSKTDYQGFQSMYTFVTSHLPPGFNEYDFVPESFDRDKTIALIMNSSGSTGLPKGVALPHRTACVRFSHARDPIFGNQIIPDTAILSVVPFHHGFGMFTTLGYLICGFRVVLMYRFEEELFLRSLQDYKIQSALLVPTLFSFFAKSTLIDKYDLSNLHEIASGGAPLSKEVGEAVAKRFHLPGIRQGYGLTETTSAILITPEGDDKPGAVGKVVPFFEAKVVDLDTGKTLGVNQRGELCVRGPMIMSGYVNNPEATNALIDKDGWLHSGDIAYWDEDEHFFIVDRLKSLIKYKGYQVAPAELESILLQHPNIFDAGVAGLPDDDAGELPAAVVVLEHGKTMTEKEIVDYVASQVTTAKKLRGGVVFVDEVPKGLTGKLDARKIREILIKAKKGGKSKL

Chain of Fibroblast growth factor 2 (Homo sapiens) (P09038 whole entry, looked up): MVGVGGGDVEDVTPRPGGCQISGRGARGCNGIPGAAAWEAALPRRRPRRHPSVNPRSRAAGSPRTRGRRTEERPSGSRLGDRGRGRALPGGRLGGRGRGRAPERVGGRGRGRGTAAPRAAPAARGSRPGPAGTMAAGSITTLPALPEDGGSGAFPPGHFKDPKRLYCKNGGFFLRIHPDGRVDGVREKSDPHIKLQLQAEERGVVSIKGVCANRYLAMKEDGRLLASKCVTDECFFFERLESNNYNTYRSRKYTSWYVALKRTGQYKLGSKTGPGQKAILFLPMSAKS
Chain of Follistatin (Homo sapiens) (P19883 whole entry, looked up): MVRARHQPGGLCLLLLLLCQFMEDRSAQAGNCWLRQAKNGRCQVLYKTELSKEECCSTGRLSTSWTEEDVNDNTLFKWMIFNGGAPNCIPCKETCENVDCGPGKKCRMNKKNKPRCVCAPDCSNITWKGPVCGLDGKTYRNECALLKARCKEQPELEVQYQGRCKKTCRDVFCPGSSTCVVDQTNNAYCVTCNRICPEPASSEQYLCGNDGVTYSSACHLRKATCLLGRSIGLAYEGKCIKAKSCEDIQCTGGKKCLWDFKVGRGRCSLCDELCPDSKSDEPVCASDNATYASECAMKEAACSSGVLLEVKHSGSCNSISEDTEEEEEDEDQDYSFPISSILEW
Chain of Albumin (Bos taurus) (P02769 whole entry, looked up): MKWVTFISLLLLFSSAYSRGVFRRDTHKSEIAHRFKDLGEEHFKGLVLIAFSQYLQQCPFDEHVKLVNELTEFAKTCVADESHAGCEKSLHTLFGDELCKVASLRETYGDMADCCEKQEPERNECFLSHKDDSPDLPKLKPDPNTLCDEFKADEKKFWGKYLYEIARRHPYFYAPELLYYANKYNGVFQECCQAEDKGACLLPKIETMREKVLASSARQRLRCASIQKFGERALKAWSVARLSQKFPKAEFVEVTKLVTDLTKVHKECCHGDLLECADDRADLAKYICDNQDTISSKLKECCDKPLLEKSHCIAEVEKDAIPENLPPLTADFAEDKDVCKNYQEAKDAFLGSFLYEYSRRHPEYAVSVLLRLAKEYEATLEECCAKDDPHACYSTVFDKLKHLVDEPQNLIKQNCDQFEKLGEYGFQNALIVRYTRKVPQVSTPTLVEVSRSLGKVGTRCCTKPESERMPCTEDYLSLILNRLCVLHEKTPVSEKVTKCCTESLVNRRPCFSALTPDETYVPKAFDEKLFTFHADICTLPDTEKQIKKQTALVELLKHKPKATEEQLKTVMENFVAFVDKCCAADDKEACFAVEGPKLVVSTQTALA
Chain of Concanavalin-A (Canavalia ensiformis) (P02866 whole entry, looked up): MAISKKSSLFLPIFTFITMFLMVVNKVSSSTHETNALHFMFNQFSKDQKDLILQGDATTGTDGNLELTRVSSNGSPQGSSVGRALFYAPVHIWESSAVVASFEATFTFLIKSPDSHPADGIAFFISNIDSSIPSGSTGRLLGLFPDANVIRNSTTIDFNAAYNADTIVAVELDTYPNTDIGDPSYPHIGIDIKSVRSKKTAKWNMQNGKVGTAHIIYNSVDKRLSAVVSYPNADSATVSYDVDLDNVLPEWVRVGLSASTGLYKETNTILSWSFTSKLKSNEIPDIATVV
Chain of Focal adhesion kinase 1 (Homo sapiens) (Q05397 whole entry, looked up): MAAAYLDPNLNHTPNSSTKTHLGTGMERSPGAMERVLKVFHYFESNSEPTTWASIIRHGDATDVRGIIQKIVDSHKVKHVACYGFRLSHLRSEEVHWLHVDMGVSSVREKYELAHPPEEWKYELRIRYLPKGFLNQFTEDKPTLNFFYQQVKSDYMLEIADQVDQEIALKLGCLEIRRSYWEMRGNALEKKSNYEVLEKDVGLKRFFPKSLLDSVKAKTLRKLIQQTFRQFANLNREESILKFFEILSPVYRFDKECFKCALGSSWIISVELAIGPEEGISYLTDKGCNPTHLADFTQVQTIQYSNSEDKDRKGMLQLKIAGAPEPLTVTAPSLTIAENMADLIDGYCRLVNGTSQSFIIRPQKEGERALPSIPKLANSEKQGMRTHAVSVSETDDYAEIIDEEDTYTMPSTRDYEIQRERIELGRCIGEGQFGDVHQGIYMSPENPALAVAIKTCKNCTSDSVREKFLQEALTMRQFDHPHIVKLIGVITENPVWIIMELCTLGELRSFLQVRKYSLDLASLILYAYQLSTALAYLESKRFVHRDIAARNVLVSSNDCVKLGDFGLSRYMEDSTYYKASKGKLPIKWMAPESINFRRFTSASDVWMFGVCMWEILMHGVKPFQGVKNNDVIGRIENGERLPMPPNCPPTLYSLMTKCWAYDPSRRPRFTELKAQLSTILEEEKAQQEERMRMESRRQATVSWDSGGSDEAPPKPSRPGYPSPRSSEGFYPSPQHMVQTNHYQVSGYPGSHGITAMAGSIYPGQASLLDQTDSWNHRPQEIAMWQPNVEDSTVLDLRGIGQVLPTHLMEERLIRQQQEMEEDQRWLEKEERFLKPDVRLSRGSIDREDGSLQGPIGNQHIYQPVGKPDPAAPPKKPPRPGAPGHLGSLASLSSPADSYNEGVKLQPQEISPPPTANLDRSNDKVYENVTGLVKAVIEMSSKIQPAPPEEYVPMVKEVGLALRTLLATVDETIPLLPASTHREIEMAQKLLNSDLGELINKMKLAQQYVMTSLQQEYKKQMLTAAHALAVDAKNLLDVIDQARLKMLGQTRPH

| Compound | composite z-score [1] | composite Z-score [2] | composite z-score [3] | composite z-score [4] | composite z-score [5] | composite z-score [6] | composite z-score [7] | composite z-score [8] | composite z-score [9] | composite z-score [10] | composite z-score [11] | composite z-score [12] | composite z-score [13] | composite z-score [14] | composite z-score [15] | composite z-score [16] | z-score [17] | composite z-score [18] | composite z-score [19] | z-score [20] |
| --- | --- | --- | --- | --- | --- | --- | --- | --- | --- | --- | --- | --- | --- | --- | --- | --- | --- | --- | --- | --- |
| O=C(NCCN1CCOCC1)[C@@H]1c2ccccc2C(=O)N(Cc2ccc(OC(F)(F)F)cc2)[C@H]1c1ccc(CO)cc1 | 0.816 | -0.265 (inactive) | -0.0976 | -0.0429 | 0.761 | 1.64 | -0.195 | 0.686 | -1.49 | -0.159 | 1.97 | 0.292 | 0.022 | -0.419 | 0.0596 | -1.23 | 2.22 | -0.332 | -0.109 | -0.408 (inactive) |
| C=CCNC(=O)[C@@H]1[C@H]2C(=O)O[C@H](c3ccccc3)[C@H](c3ccccc3)N2[C@H](c2ccc(OCCO)cc2)[C@@]12C(=O)Nc1ccc(C#CC3(O)CCCCCC3)cc12 | 0.692 | -0.058 (inactive) | 0.13 | -0.11 | 0.42 | 1.86 | 0.637 | 1.3 | 0.253 | 1.19 | 2.64 | 1.18 | 0.245 | 0.891 | 1.34 | 0.755 | -1.21 | 0.497 | 1.04 | -0.467 (inactive) |
| O=C1c2ccccc2[C@@]2(Cc3ccccc3N(Cc3ccccc3)C2=O)[C@H](c2ccc(CO)cc2)N1Cc1ccccc1Cl | 0.705 | 0.0507 (inactive) | -0.279 | -0.171 | -0.391 | -0.222 | 0.147 | -0.633 | -0.688 | -0.709 | -0.743 | -1.14 | -0.0858 | -1.2 | -0.465 | -0.395 | -0.00887 | -0.0772 | -0.45 | 1.3 (inactive) |
| COC(=O)[C@@]1(Cc2ccc(F)cc2)[C@H]2c3cc(C(=O)N4CCCC4)n(Cc4cc(F)cc5c4OCOC5)c3C[C@H]2CN1C(=O)c1ccccc1 | 0.892 | 0.364 (inactive) | 0.0925 | 0.0266 | -0.0414 | -0.203 | -0.669 | -0.349 | -0.631 | 1.07 | 1.93 | -0.0867 | -0.225 | 0.947 | 0.906 | -0.796 | 1.8 | 0.348 | 0.755 | 2.74 (inactive) |
| CCCCCCc1nc(Cc2cc(OC)c(OC)c(OC)c2)cc2c1[Si](C(C)C)(C(C)C)O[C@H]2c1ccccc1 | -0.261 | 0.688 (inactive) | -0.0647 | -0.166 | -0.117 | -0.327 | -0.589 | 0.523 | 0.52 | 0.118 | 0.0156 | 0.0994 | -0.148 | 0.146 | 0.571 | 0.675 | 0.216 | 0.845 | -0.17 | 0.555 (inactive) |
